# Where “and” joins values, the source holds several entries; their conditions need not be identical. Equal values may be shown once. Calls of active or inactive are those of the source.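 The calls were made as follows, unless noted: active = compounds whose cell count with miR-34 switched on is under 0.7 times the count with it off; inactive = the rest.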
# Assays:
# [1] = EMT-state selective cytotoxicity in co-culture – imaging, PC-3E GFP, TEM4-18 mCherry, primary screen (AID 1345086;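 active = compounds killing one labelled cell type while sparing the other, by normalised counts and ratio limits, not self-fluorescent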;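 as to all read-outs here: cells exposed to compound for 72 h before imaging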;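 as to red/green cell ratio (normalised): normalised mesenchymal count divided by normalised epithelial count so high means epithelial killing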); conditions: PC-3E GFP / TEM4-18 mCherry co-culture, imaging cell counts, at 1 µM; for red/green cell ratio (normalised): actives lie on both sides, counts scaled to control wells, 1 = unselective
# [2] = viability loss with induced miR-34 in A549 – imaging, A549 dox-inducible miR-34, nuclei and caspase counts, primary screen (AID 1347080); conditions: A549 miR-34 inducible, Hoechst nuclei count, 48 h
# [3] = MELAS cybrid and Rieske KO viability enhancers – cell-based, MELAS cybrids, Rieske KO mouse fibroblasts, CellTiter-Glo, primary screen (AID 1508586;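 active = mean z-score across replicates of 1.96 or higher in either the MELAS or the Rieske mutant cell line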;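 also: z relative to plate mean and SD of compound and empty wells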); conditions: low glucose
# [4] = target: NAD(+) hydrolase SARM1 (Homo sapiens) (UniProt Q6SZW1); experiment: blocking NAD cleavage by SARM1 SAM-TIR – cell lysate, NAD-Glo luminescence (AID 1508614;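 active = compound whose remaining NAD level is above about 45 nM, limit read from the data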;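 also: higher remaining NAD means stronger inhibition of SARM1 NADase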); conditions: SAM-TIR HEK293T lysate NADase, at 1 µM, stronger effect = higher value
# Sequence of NAD(+) hydrolase SARM1 (Homo sapiens) (Q6SZW1 whole entry, looked up): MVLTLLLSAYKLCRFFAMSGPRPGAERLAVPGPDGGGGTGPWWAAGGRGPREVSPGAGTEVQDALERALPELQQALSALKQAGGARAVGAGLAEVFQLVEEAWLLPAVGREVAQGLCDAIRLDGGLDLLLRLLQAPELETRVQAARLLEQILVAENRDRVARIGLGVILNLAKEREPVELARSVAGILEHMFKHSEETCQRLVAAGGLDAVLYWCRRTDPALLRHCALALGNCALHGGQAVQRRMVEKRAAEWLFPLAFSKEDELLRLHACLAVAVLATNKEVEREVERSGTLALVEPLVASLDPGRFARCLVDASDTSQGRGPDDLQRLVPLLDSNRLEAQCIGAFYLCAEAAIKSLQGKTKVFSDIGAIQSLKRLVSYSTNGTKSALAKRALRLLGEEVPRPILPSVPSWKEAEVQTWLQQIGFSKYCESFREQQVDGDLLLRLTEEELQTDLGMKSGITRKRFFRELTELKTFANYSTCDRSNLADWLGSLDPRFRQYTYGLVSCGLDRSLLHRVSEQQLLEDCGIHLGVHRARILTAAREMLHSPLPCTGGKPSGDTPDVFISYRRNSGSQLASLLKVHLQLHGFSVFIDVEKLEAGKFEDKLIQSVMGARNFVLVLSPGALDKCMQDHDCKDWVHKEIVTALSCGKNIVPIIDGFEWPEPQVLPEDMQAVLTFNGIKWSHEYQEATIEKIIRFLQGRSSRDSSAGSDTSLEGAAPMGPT
# [5] = compounds altering circadian rhythm period length – cell-based, LOPAC library, luminescence reporter (AID 2774; call rule not given here;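 also: values are relative to mean of DMSO wells on each plate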); conditions: circadian reporter cells, at 7 µM, actives lie on both sides
# [6] = system: Hepatitis C virus NS3 helicase; experiment: blockers of NS3h binding to ssDNA – biochemical, fluorescence polarization, LOPAC1280 library, primary screen (AID 687035; in the data active = inhibition above about 37%); conditions: Purified HCV NS3 helicase, Cy5-dT15 ssDNA binding fluorescence polarization; stronger effect = higher value; concentration not given here
# [7] = compounds altering Cy5-DNA-NS3h complex signal – biochemical, LOPAC1280, artefact control for HCV NS3 helicase inhibitor project (AID 687037; call rule not given here); conditions: Cy5-DNA-NS3h complex fluorescence interference counterscreen
# [8] = blockers of cellular phospholipid synthesis – cell-based, LOPAC library, screen 4, primary screen (AID 1347384; call rule not given here); conditions: animal cells, phospholipid biosynthesis inhibition screen; at 10 µM
# [9] = galactose survival enhancers in mitochondrial complex I cybrids – cell-based, galactose medium, ATP luminescence, primary screen (AID 1645843;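 active = z-score of at least 1.8 in each of two replicates, scored against plate mean and spread of sample wells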;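 also: positive z means more ATP and so rescue of galactose-driven cybrid death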); conditions: complex I mutant cybrid cells, 72 h, stronger effect = higher value
# [10] = compounds altering viability of human ES cells (AID 493140; call rule not given here;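 also: cells exposed to compounds for four days before counting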); conditions: human embryonic stem cell survival screen; stronger effect = higher value
# [11] = P. berghei load reduction in hepatocytes – cell-based, HepG2, luciferase luminescence, HepG2 viability, primary screen (AID 624349; in the data active = parasite load remaining mostly below about 12%, no sharp cut-off; inactive = mostly above about 10%;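 also: 100% = mean of DMSO negative control wells on the same plate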); conditions: P. berghei liver stage in HepG2, luciferase luminescence, concentration not given here; parasite load remaining: stronger effect = lower value; viability: measured here: HepG2 viability without parasites
# [12] = target: Mitogen-activated protein kinase 7 (Homo sapiens) (UniProt Q13164); experiment: Gal4-ERK5 driven luciferase induction – cell-based, HTS, primary screen (AID 1508626;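 active = luciferase signal above three times the same-plate solvent-only control wells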;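 also: luciferase driven by Gal4-ERK5 fusion binding five Gal4 sites before minimal TATA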); conditions: HeLa Gal4-ERK5 transactivation, 18 h, at 5 µM, stronger effect = higher value
# Sequence of Mitogen-activated protein kinase 7 (Homo sapiens) (Q13164 whole entry, looked up, the tested form may be a part): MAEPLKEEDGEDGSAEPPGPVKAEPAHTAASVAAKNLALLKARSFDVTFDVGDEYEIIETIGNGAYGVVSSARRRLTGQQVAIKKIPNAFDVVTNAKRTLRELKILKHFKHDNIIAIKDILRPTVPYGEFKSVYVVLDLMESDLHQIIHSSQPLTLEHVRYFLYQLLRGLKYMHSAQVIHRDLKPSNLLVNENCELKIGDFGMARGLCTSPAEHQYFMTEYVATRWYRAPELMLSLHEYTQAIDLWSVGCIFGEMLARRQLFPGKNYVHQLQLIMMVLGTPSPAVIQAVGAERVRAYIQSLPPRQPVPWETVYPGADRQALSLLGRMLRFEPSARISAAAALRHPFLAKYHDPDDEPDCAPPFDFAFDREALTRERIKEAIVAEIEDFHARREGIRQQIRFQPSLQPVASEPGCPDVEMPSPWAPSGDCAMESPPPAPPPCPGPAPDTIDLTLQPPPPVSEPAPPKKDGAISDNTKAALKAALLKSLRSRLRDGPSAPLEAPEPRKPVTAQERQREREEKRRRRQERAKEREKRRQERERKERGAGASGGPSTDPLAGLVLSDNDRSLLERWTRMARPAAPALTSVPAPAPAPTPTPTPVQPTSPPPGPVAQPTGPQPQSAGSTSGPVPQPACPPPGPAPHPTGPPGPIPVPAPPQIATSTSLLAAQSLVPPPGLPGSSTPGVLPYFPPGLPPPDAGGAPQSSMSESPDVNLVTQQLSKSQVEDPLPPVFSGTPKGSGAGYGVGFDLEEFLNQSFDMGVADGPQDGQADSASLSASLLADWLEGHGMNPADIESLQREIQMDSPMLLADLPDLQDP
# [13] = measured here: epithelial PC-3E GFP cell survival
# [14] = measured here: mesenchymal TEM4-18 mCherry cell survival
# [15] = stronger effect = lower value, cell number ratio, induced over uninduced
# [16] = measured here: relative caspase fold change +Dox/-Dox
# [17] = measured here: total cells with miR-34 induction, stronger effect = lower value
# [18] = measured here: total cells without miR-34 induction
# [19] = MELAS cybrid survival, CellTiter-Glo 48 h, stronger effect = higher value
# [20] = Rieske KO mouse fibroblast survival, CellTiter-Glo 72 h
Compound,red/green cell ratio (normalised) [1],"normalised cell number [1, 13]","normalised cell number [1, 14]","fold change [2, 15]","fold change [2, 16]","cell count [2, 17]","cell count [2, 18]","z-score [3, 19]","z-score [3, 20]",remaining NAD [4],period change [5],inhibition [6],fluorescence ratio (interference) [7],outcome [8],z-score [9],survival [10],parasite load remaining [11],viability [11],luciferase signal [12]
N=C(N)c1ccc(N=NNc2ccc(C(=N)N)cc2)cc1 (tested in a mixture with another compound),0.86 (inactive),1.06,0.91,0.828 (inactive) and 0.804 (inactive),1.35 and 1.21,6360 and 8020,7680 and 9970,6.02 (active),5.36,10 nM (inactive),,,,,,,,,
NCCCNCCCCNCCCN,1.05 (inactive),0.96,1,0.928 (inactive),0.993,10300,11100,,,,-0.16 h (inactive),-1% (inactive),1 (inactive),inactive,-0.2 (inactive),,,,
CN1C2CCCC1CC(NC(=O)c1nn(C)c3ccccc13)C2 (stereo not given),0.96 (inactive),0.99,0.95,0.966 (inactive) and 0.87 (inactive),1.65 and 2.43,10200 and 8870,10600 and 10200,,,,,,1 (inactive),inactive,-0.44 (inactive) and 0.15 (inactive),,,,
CC1CC(OC(=O)C(O)c2ccccc2)CC(C)(C)C1 (stereo not given),1 (inactive),1.03,1.03,0.925 (inactive) and 0.927 (inactive),0.697 and 0.603,7310 and 7360,7900 and 7940,-0.227 (inactive),-0.184,10 nM (inactive),,,,,,,,,
CCC(NC(C)C)C(O)c1ccc(O)c(O)c1 (stereo not given),1.04 (inactive),0.9,0.93,1.08 (inactive) and 0.894 (inactive) and 0.889 (inactive),0.697 and 1.09 and 4.01,10800 and 8990 and 12000,9990 and 10100 and 13500,-0.772 (inactive),-0.513,10 nM (inactive),0.18 h (inactive),-1% (inactive),0.9 (inactive),inactive,-1.29 (inactive),6.67 (inactive),55.9% (inactive) and 47.9% (inactive),94.3% and 104%,212 AU (inactive)
O=c1[nH]c(=O)n([C@H]2C[C@H](O)C(CO)O2)cc1I (stereo not given in full),0.98 (inactive),1.09,1.07,1.01 (inactive),0.724,7950,7880,,,,,,,,,,,,
COc1c(O)cc2c(c1O)[C@H]1O[C@H](CO)[C@@H](O)[C@H](O)[C@@H]1OC2=O,0.9 (inactive),1.23,1.11,0.894 (inactive),0.886,8900,9950,,,,,,,,,,,,
O=C(O)Cc1cc(I)c(Oc2ccc(O)c(I)c2)c(I)c1,0.98 (inactive),1.1,1.08,1.03 (inactive) and 0.918 (inactive) and 0.892 (inactive),0.599 and 1.29 and 1.64,7190 and 8760 and 9000,6990 and 9530 and 10100,-0.0879 and -3.89 (inactive),5.02 and -3.53,10 nM (inactive),,,,,,18.8 (inactive),35.5% (inactive) and 118% (inactive),46% and 91.7%,
CCCCCCCC/C=C\CCCCCCCC(=O)O,1.2 (inactive),0.8,0.96,0.965 (inactive) and 1.03 (inactive),0.674 and 0.77,8820 and 6040,9140 and 5860,,,10 nM (inactive),,,,,,,,,
Cc1ccc(S(=O)(=O)NCl)cc1,0.85 (inactive),0.97,0.83,0.925 (inactive),0.99,8910,9630,,,10 nM (inactive),,,,,,,,,
CC(C)N1CCN(c2ccc(OC[C@H]3CO[C@](Cn4cncn4)(c4ccc(Cl)cc4Cl)O3)cc2)CC1,0.77 (inactive),1.12,0.87,0.864 (inactive),1.54,9020,10400,-0.379 (inactive),0.124,10 nM (inactive),,,,,,,37.3% (inactive),97.4%,
O=C1c2ccccc2C(=O)C1c1ccc(Cl)cc1,0.87 (inactive),1.18,1.03,0.921 (inactive),1.21,7610,8270,,,10 nM (inactive),,,,,,,,,
C=COCC(F)(F)F,0.85 (inactive),1.12,0.96,0.911 (inactive),0.971,9000,9870,,,10 nM (inactive),,,,,,,,,
Cc1cc(-c2ccc(N=Nc3ccc4c(S(=O)(=O)O)cc(S(=O)(=O)O)c(N)c4c3O)c(C)c2)ccc1N=Nc1ccc2c(S(=O)(=O)O)cc(S(=O)(=O)O)c(N)c2c1O,0.96 (inactive),0.99,0.95,0.905 (inactive),0.718,8810,9740,,,10 nM (inactive),,,,,,,,,
NC1CCN(c2c(F)cc3c(=O)c(C(=O)O)cn(C4CC4)c3c2Cl)C1 (stereo not given),1.1 (inactive) and 0.63 (inactive),1 and 1.34,1.09 and 0.84,0.917 (inactive) and 0.881 (inactive),1.1 and 1.36,7910 and 9140,8620 and 10400,0.53 (inactive) and 0.358 (inactive),-0.371 and 0.0233,10 nM (inactive),,,,,0.72 (inactive),,12.5% (inactive),73%,
CCC[C@@H]1C[C@@H](C(=O)N[C@@H](C2O[C@H](SC)[C@H](O)[C@@H](O)[C@H]2O)[C@H](C)Cl)N(C)C1 (stereo not given in full),1.26 (inactive),1.17,1.47,0.895 (inactive) and 0.881 (inactive),1.74 and 1.41,9010 and 10700,10100 and 12200,0.619 (inactive),-0.624,,,,,,,18.7 (inactive),39.2% (inactive) and 98.8% (inactive) and 83.4% (inactive),46.1% and 89% and 92.6%,
